Results filed as inconclusive are left out. A call without a number means that no potency is given here. The source made the active and inactive calls. The call rests on the fitted dose curve; in most records, active means well fitted curve in the direction sought with a large enough effect; inconclusive means small, poorly fitted or top-dose-only effect, or another doubt; inactive means no such curve, though single readings can be large; an effect the other way counts as inactive or inconclusive.
Potency means the concentration at half of the fitted maximal effect.

The first experiment can be described thus: BET inhibitor-based combinations targeting novel dependencies in MECOM-rearranged (r) AML: MV-4-11 cell line (AID 2202233). Further: nearly all actives have a fitted effect of over 45% in size. The note with it: MV-4-11 AML viability, CellTiter-Glo luminescence, 48 h; series mostly up to 46 µM. The gist of the method: (§1)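 Activity is given as area under the curve and as Z-AUC, mean-centred within each cell line. It comes from 11-point dose curves normalized to DMSO and empty wells. CellTiter-Glo luminescence was read after 48 hr drug exposure of 500 cells/well.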
`COc1ccc2c(OCc3nnc4ccc(-c5ccccc5)nn34)ccnc2c1`: the Potency entry was “inactive”.

`Cc1cc(N2CCOCC2)ccc1Nc1nc(NC2CCCCC2)c2[nH]cnc2n1`: the Potency is 1.32 µM (active).

With `COc1nc(C)cnc1NS(=O)(=O)c1cccnc1-c1ccc(-c2nnco2)cc1`, the Potency result is “inactive”.

Regarding `COCCN1CCN(Cc2ccc(-c3n[nH]c4c3C(=O)c3c(NC(=O)NN5CCOCC5)cccc3-4)cc2)CC1`, the Potency is 0.0263 µM (active).

As to `Nc1ncnc2c1c(-c1cnc3[nH]ccc3c1)nn2C1CCCC1`, the Potency is 1.66 µM (active).

Take `COC(=O)Nc1nc2ccc(C(=O)c3ccc(F)cc3)cc2[nH]1`: the Potency was 0.742 µM (active).

Take `Cc1ccc2nc(NC(=O)CSc3nc4c(c(=O)n3-c3ccccc3)SCC4)sc2c1`: the Potency entry was “inactive”.

For `COc1ccc2nc3n[nH]c(C)c3c(NCCOCCO)c2c1`, the Potency result was “inactive”.

Turning to `CC(C)CNc1ccnc(NCc2csc(-c3ccccc3)n2)n1`, the Potency is 8.33 µM (active).

Turning to `NC(=O)c1cccc2cn(-c3ccc([C@@H]4CCCNC4)cc3)nc12`, the Potency was 4.17 µM (active).

For `Clc1cccc(-n2nnnc2NCc2ccccc2Oc2ccccn2)c1Cl`, the Potency result is “inactive”.

The next experiment can be described thus: BET inhibitor-based combinations targeting novel dependencies in MECOM-rearranged (r) AML: HNT-34 cell line (AID 2202234). Further: nearly all actives have a fitted effect of over 35% in size. The conditions noted are these: HNT-34 AML viability, CellTiter-Glo luminescence, 48 h; series mostly up to 46 µM. In a few lines: as §1
`COc1ccc2c(OCc3nnc4ccc(-c5ccccc5)nn34)ccnc2c1`: the Potency entry was “inactive”.

Consider `COc1nc(C)cnc1NS(=O)(=O)c1cccnc1-c1ccc(-c2nnco2)cc1`, for which the Potency result is “inactive”.

With `Nc1ncnc2c1c(-c1cnc3[nH]ccc3c1)nn2C1CCCC1`, the Potency is 0.417 µM (active).

Take `COC(=O)Nc1nc2ccc(C(=O)c3ccc(F)cc3)cc2[nH]1`: the Potency was 0.417 µM (active).

Take `Cc1cc(Nc2nc(N[C@@H](C)c3ncc(F)cn3)ncc2Cl)n[nH]1`: the Potency was 2.63 µM (active).

In the case of `Cc1ccc2nc(NC(=O)CSc3nc4c(c(=O)n3-c3ccccc3)SCC4)sc2c1`, the Potency result is “inactive”.

For `COc1ccc2nc3n[nH]c(C)c3c(NCCOCCO)c2c1`, the Potency entry is “inactive”.

As to `CC(C)CNc1ccnc(NCc2csc(-c3ccccc3)n2)n1`, the Potency is 5.9 µM (active).

Turning to `COCCCOc1ccnc(CS(=O)c2nc3ccccc3[nH]2)c1C` (stereo not given), the Potency result was “inactive”.

As for `Cc1ccc(NC(=O)C2(c3ccc4c(c3)OC(F)(F)O4)CC2)nc1-c1cccc(C(=O)O)c1`, the Potency entry was “inactive”.

As to `Clc1cccc(-n2nnnc2NCc2ccccc2Oc2ccccn2)c1Cl`, the Potency entry was “inactive”.

The nature of another experiment: BET inhibitor-based combinations targeting novel dependencies in MECOM-rearranged (r) AML: UCSD-AML1 cell line (AID 2202235). Further: nearly all actives have a fitted effect of over 40% in size. The conditions noted are these: UCSD-AML1 AML cells viability, CellTiter-Glo, 48 h; series mostly up to 46 µM. In a few lines: as §1
For `COc1ccc2c(OCc3nnc4ccc(-c5ccccc5)nn34)ccnc2c1`, the Potency entry is “inactive”.

As for `COc1nc(C)cnc1NS(=O)(=O)c1cccnc1-c1ccc(-c2nnco2)cc1`, the Potency entry was “inactive”.

For the molecule `COCCN1CCN(Cc2ccc(-c3n[nH]c4c3C(=O)c3c(NC(=O)NN5CCOCC5)cccc3-4)cc2)CC1`, the Potency was 0.148 µM (active).

On to `Nc1ncnc2c1c(-c1cnc3[nH]ccc3c1)nn2C1CCCC1`, for which the Potency was 0.372 µM (active).

Turning to `Cc1ccc2nc(NC(=O)CSc3nc4c(c(=O)n3-c3ccccc3)SCC4)sc2c1`, the Potency entry is “inactive”.

For `COc1ccc2nc3n[nH]c(C)c3c(NCCOCCO)c2c1`, the Potency entry was “inactive”.

On to `CC(C)CNc1ccnc(NCc2csc(-c3ccccc3)n2)n1`, for which the Potency was 5.25 µM (active).

For `COCCCOc1ccnc(CS(=O)c2nc3ccccc3[nH]2)c1C` (stereo not given), the Potency result is “inactive”.

As for `CCOC(=O)C1=C(C)NC2=C(C(=O)CC(C)(C)C2)C1c1ccc(-c2ccccc2)cc1` (stereo not given), the Potency entry was “inactive”.

Regarding `Cc1ccc(NC(=O)C2(c3ccc4c(c3)OC(F)(F)O4)CC2)nc1-c1cccc(C(=O)O)c1`, the Potency entry was “inactive”.

Consider `Clc1cccc(-n2nnnc2NCc2ccccc2Oc2ccccn2)c1Cl`, for which the Potency entry is “inactive”.

The next experiment can be described thus: BET inhibitor-based combinations targeting novel dependencies in MECOM-rearranged (r) AML: AML-191 cell line (AID 2202236; further: nearly all actives have a fitted effect of over 35% in size). The conditions noted are these: AML-191 viability, CellTiter-Glo luminescence, 48 h; series mostly up to 46 µM. In a few lines:
(§2)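 Cells were plated at 500 per well and exposed to an 11-point dose series of each drug for 48 hr. Viability was measured by CellTiter-Glo luminescence, normalized to DMSO and empty-well controls, and summarized as AUC and per-cell-line Z-AUC.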
Consider `COc1ccc2c(OCc3nnc4ccc(-c5ccccc5)nn34)ccnc2c1`, for which the Potency result was “inactive”.

In the case of `COc1nc(C)cnc1NS(=O)(=O)c1cccnc1-c1ccc(-c2nnco2)cc1`, the Potency entry is “inactive”.

For the molecule `COCCN1CCN(Cc2ccc(-c3n[nH]c4c3C(=O)c3c(NC(=O)NN5CCOCC5)cccc3-4)cc2)CC1`, the Potency is 0.186 µM (active).

Take `Nc1ncnc2c1c(-c1cnc3[nH]ccc3c1)nn2C1CCCC1`: the Potency is 2.95 µM (active).

`Cc1cc(Nc2nc(N[C@@H](C)c3ncc(F)cn3)ncc2Cl)n[nH]1`: the Potency was 0.132 µM (active).

Turning to `Cc1ccc2nc(NC(=O)CSc3nc4c(c(=O)n3-c3ccccc3)SCC4)sc2c1`, the Potency result was “inactive”.

Regarding `COc1ccc2nc3n[nH]c(C)c3c(NCCOCCO)c2c1`, the Potency entry is “inactive”.

In the case of `CC(C)CNc1ccnc(NCc2csc(-c3ccccc3)n2)n1`, the Potency is 16.6 µM (active).

As to `COCCCOc1ccnc(CS(=O)c2nc3ccccc3[nH]2)c1C` (stereo not given), the Potency entry was “inactive”.

Regarding `CCOC(=O)C1=C(C)NC2=C(C(=O)CC(C)(C)C2)C1c1ccc(-c2ccccc2)cc1` (stereo not given), the Potency entry is “inactive”.

`Cc1ccc(NC(=O)C2(c3ccc4c(c3)OC(F)(F)O4)CC2)nc1-c1cccc(C(=O)O)c1`: the Potency result was “inactive”.

Consider `Clc1cccc(-n2nnnc2NCc2ccccc2Oc2ccccn2)c1Cl`, for which the Potency result is “inactive”.

The nature of a further experiment: BET inhibitor-based combinations targeting novel dependencies in MECOM-rearranged (r) AML: AML-194 cell line (AID 2202237; further: nearly all actives have a fitted effect of over 40% in size). The conditions noted are these: AML-194 (MECOM-r AML) viability, CellTiter-Glo, 48 h; series mostly up to 46 µM. The gist of the method: as §2
Turning to `COc1ccc2c(OCc3nnc4ccc(-c5ccccc5)nn34)ccnc2c1`, the Potency entry is “inactive”.

Regarding `Cc1cc(N2CCOCC2)ccc1Nc1nc(NC2CCCCC2)c2[nH]cnc2n1`, the Potency is 4.17 µM (active).

Regarding `COCCN1CCN(Cc2ccc(-c3n[nH]c4c3C(=O)c3c(NC(=O)NN5CCOCC5)cccc3-4)cc2)CC1`, the Potency is 0.332 µM (active).

For the molecule `Nc1ncnc2c1c(-c1cnc3[nH]ccc3c1)nn2C1CCCC1`, the Potency is 1.86 µM (active).

Take `COC(=O)Nc1nc2ccc(C(=O)c3ccc(F)cc3)cc2[nH]1`: the Potency was 0.332 µM (active).

For `Cc1ccc2nc(NC(=O)CSc3nc4c(c(=O)n3-c3ccccc3)SCC4)sc2c1`, the Potency entry was “inactive”.

On to `CC(C)CNc1ccnc(NCc2csc(-c3ccccc3)n2)n1`, for which the Potency is 16.6 µM (active).

Consider `COCCCOc1ccnc(CS(=O)c2nc3ccccc3[nH]2)c1C` (stereo not given), for which the Potency result was “inactive”.

With `CCOC(=O)C1=C(C)NC2=C(C(=O)CC(C)(C)C2)C1c1ccc(-c2ccccc2)cc1` (stereo not given), the Potency result was “inactive”.

For the molecule `Clc1cccc(-n2nnnc2NCc2ccccc2Oc2ccccn2)c1Cl`, the Potency entry was “inactive”.

Values taken from PubChem BioAssay (NCATS).
